# Test results as given in PubChem BioAssay AID1963322 (National Center for Advancing Translational Sciences (NCATS), 2024).
# Results filed as inconclusive are left out. A call without a number means that no potency is given here. Calls of active or inactive are those of the source. Calls come from the whole dose curve.
# Biological target: cAMP-dependent protein kinase catalytic subunit alpha (Homo sapiens) (UniProt P17612)
# Experiment: Protein Kinase A (PKA-HiBiT) SDR gain of signal screen
# Method in brief: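 Gain of luminescent signal after Nano-Glo HiBiT detection (10 min, RT) was the read-out. Beforehand, compounds were incubated 30 min at room temperature in the dark with 10 nM final PKA-N-HiBiT, with H-89 as positive control.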
row,SMILES,Potency
1,Nc1nc(NCCNc2ncc(-n3ccnc3)c(-c3ccc(Cl)cc3Cl)n2)ccc1[N+](=O)[O-],inactive
2,O=c1cc(N2CCOCC2)nc2c3ccccc3ccn12,inactive
3,Cn1sc(=O)n(Cc2ccccc2)c1=O,inactive
4,CN1CCN(c2ccc(Nc3ncc4cc(C#N)c(=O)n(C5CCCC5)c4n3)cc2)CC1,inactive
5,COc1ccc2c(Oc3ccc(NC(=O)c4c(C)n(CC(C)(C)O)n(-c5ccccc5)c4=O)nc3)ccnc2c1,inactive
6,Cc1cc(Nc2ncc3c(n2)N(C)C(=O)N(c2cc(NC(=O)c4cccc(C(F)(F)F)c4)ccc2C)C3)n(C)n1,inactive
7,Cn1cc(-c2[nH]c3cc(NC(=O)[C@H](N)C4CCCCC4)cc4c3c2C=NNC4=O)cn1,0.6 µM (active)
8,Cc1cc(Nc2cc(N3CCN(C)CC3)nc(Sc3ccc(NC(=O)C4CC4)cc3)n2)n[nH]1,inactive
9,C[C@@H](NC(=O)c1ncnc(N)c1Cl)c1ncc(C(=O)Nc2cc(C(F)(F)F)c(Cl)cn2)s1,inactive
10,Cc1[nH]c(/C=C2\C(=O)Nc3ccc(S(=O)(=O)Cc4c(Cl)cccc4Cl)cc32)c(C)c1C(=O)N1CCC[C@@H]1CN1CCCC1,inactive
11,CNS(=O)(=O)c1ccc2c(c1)/C(=C/c1[nH]c3c(c1CCCN1CCN(C)CC1)CCCC3)C(=O)N2,inactive
12,N#Cc1cccc(-c2c[nH]c3ncnc(N4CCOCC4)c23)c1,13.4 µM (active)
13,COc1cc2nccc(Oc3ccc(NC(=O)Nc4ccc(F)cc4F)c(F)c3)c2cc1OC,inactive
14,FC(F)(F)c1ccc(/C=C/c2nc(COc3ccc(CCCCn4ccnn4)cc3)co2)cc1,inactive
15,O=S(=O)(/N=C/c1c(O)ccc2ccccc12)c1cccs1,inactive
16,COc1ccc(S(=O)(=O)N(C(C)=O)c2ccccc2/C=C/c2cc[n+]([O-])cc2)cc1,inactive
17,O=C(O)C1(Cc2cccc(Nc3nccs3)n2)CCC(Oc2cccc(Cl)c2F)CC1 (stereo unspecified),14.5 µM (active)
18,COc1cc(NC(=O)c2cccc(-n3cc(NC(=O)Nc4cccc(C)c4)cn3)c2)cc(OC)c1OC,inactive

row,SMILES,Potency
1,COC(=O)Nc1ccc(-c2nc(N3CCOCC3)c3cnn(C4CCN(C(=O)OC)CC4)c3n2)cc1,inactive
2,NC(=O)c1cccc(-c2cc(Nc3ccc(OC(F)(F)F)cc3)ncn2)c1,inactive
3,O=C(c1cccc(Cl)c1F)N1CCN(Cc2cccc(Nc3nccs3)n2)CC1,inactive
4,Nc1ncccc1-c1nc2ccc(-c3ccccc3)nc2n1-c1ccc(C2(N)CCC2)cc1,inactive
5,Nc1ncc(-c2cnn(CCO)c2)c2scc(-c3ccc(NC(=O)Nc4cccc(F)c4)cc3)c12,inactive
6,COc1cc2c(cc1OC)-c1[nH]nc(Nc3cccc(F)c3)c1C2,inactive
7,CN1CCN(CCCNc2ncc(Cl)c(-c3cc4c(C(=O)NC5CC5)cccc4s3)n2)CC1,inactive
8,Cc1cccc(C)c1-n1c(=O)c2cnc(Nc3ccc(N4CCN(C)CC4)cc3)nc2n2c3ccccc3nc12,inactive
9,Cc1cccc(/C=N/Nc2cc(N3CCOCC3)nc(OCCc3ccccn3)n2)c1,inactive
10,Cc1cn(-c2cccc(NC(=O)c3ccc(C)c(Nc4nccc(-c5cccnc5)n4)c3)c2)cn1,inactive
11,Nc1ncnc2c1c(-c1cnc3[nH]ccc3c1)nn2C1CCCC1,inactive
12,CCN(CC)CCOc1ccc(Nc2ncc3cc(-c4c(Cl)cccc4Cl)c(=O)n(C)c3n2)cc1,inactive
13,COc1ccc(CNC(=O)Nc2ncc([N+](=O)[O-])s2)cc1,inactive
14,C#Cc1cccc(Nc2ncnc3cc4c(cc23)OCCOCCOCCO4)c1,inactive
15,CCn1c(=O)c(-c2ccc(Cl)cc2Cl)cc2cnc(Nc3ccc(N4CCNCC4)c(F)c3)nc21,inactive
16,Cc1ccc(-n2nc(C(C)(C)C)cc2NC(=O)NCc2cc(F)ccc2Oc2ccc3c(cnn3CCO)c2)cc1,inactive
17,COc1cc(N2CCN(C)CC2)ccc1Nc1nc(N)c(C(=O)c2c(Cl)cccc2Cl)s1,inactive
18,CCNC(=O)Nc1ccc(-c2nc3c(c(N4CCOC[C@@H]4C)n2)CCN(c2ncccn2)C3)cc1,inactive
